Measurements taken from PubChem BioAssay (NCATS).
Inconclusive results are not listed. Calls of active or inactive are those of the source. Unless noted, calls come from the whole dose curve; as a rule, active = well fitted curve in the direction sought with a large enough effect; inconclusive = small, poorly fitted or top-dose-only effect, or another doubt; inactive = no such curve, though single readings can be large; an effect the other way counts as inactive or inconclusive.

Assays:
[1] = target: ATP-dependent 6-phosphofructokinase (Trypanosoma brucei brucei) (UniProt O15648); test: qHTS Assay to Find Inhibitors of T. brucei phosphofructokinase: hit validation (AID 492961);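 note: luminescence reports ADP formed as PFK phosphorylates fructose-6-phosphate with ATP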
Outline: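 PFK 1.25 nM, F6P 0.5 mM, ATP 0.1 mM, MgCl2 5 mM, 0.1 M TEA pH 8.0, Tween20 0.01%, BSA 0.1%; 45 min RT. ADP-Glo two-step detection, luminescence. qHTS titration; curve fitting with curve-class categorization.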

[2] = target: Ubiquitin carboxyl-terminal hydrolase 1 (Homo sapiens) (UniProt O94782); test: Inhibitors of USP1/UAF1: Pilot qHTS (AID 504865);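 note: rhodamine fluorescence freed from ubiquitin-rhodamine substrate followed over time; top concentration of the series differs between compounds; nearly all actives have a fitted effect of over 35% in size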
Outline: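 In 50mM HEPES pH 7.8 containing 0.5mM EDTA, 1mM TCEP, 0.1 mg/ml BSA and 0.01% Tween-20, 1nM USP1/UAF1 is exposed to compound for 15 min, then Ub-Rho (150nM final) is added and fluorescence is read over time.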

[3] = target: Luciferin 4-monooxygenase (Photinus pyralis) (UniProt P08659); test: Biochemical firefly luciferase enzyme assay for NPC (AID 624030);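 note: purified P. pyralis luciferase at 10 nM with luciferin and ATP substrate; nearly all actives have a fitted effect of over 70% in size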
Outline: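 Counter-screen for direct inhibition of the luciferase enzyme by approved-drug library compounds, run at 10 nM enzyme in 50 mM Tris acetate (final). Luminescence was read within 5 min of enzyme-buffer addition and normalized to PTC124 versus DMSO (0%).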

[4] = S16 Schwann cell viability assay (CellTiter-Glo assay) (AID 624031);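 note: native untransfected S16 rat Schwann cells; cellular ATP luminescence as a viability measure; nearly all actives have a fitted effect of over 70% in size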
Outline: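 Cells were seeded at 500-750 per well in phenol red-free DMEM with 10% FBS and left overnight. Compounds or DMSO were pinned in, incubation ran 24 h at 37 °C/5% CO2, then CellTiter-Glo reagent was added and luminescence measured.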

[5] = S16 Schwann cell PMP22 intronic element beta-lactamase assay (AID 624044; calls by dose curve; note: nearly all actives have a fitted effect of over 15% in size); conditions: S16 rat Schwann cells, PMP22 element beta-lactamase FRET, 24 h; ratio activity, negative = inhibition: at 38.3 µM (top of the series) unless noted
Outline: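 Rat S16 Schwann cells with beta-Lac driven by a PMP22 intronic element, compound-treated 24 h at 37 °C. LiveBLAzer FRET B/G read: 460 nm normalized to potassium clavulanate vs DMSO; 535 nm FRET as viability; concentration-effect curves classified.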

[6] = target: Cytochrome P450 2D6 (Homo sapiens) (UniProt P10635); test: Cytochrome P450 family 2 subfamily D member 6 (CYP2D6) small molecule antagonists: luciferase biochemical (cell-free) qHTS assay (AID 1645840; active = well fitted curve in the direction sought with a large enough effect in the repeat runs; an effect the other way counts as inactive or inconclusive; note: nearly all actives have a fitted effect of over 55% in size)
Outline: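 P450-Glo luminescent screen: recombinant CYP2D6 enzyme–proluciferin substrate mix preincubated with compound 10 min at room temperature, then NADPH regeneration added for 1 h at room temperature. Detection reagent added for 20 min; luciferin light read as relative luminescence units.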

[7] = target: Cytochrome P450 3A4 (Homo sapiens) (UniProt P08684); test: Cytochrome P450 family 3 subfamily A member 4 (CYP3A4) small molecule antagonists: luciferase qHTS assay (AID 1645841; active = well fitted curve in the direction sought with a large enough effect in the repeat runs; an effect the other way counts as inactive or inconclusive; note: nearly all actives have a fitted effect of over 45% in size)
Outline: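 P450-Glo CYP3A4 enzyme with proluciferin substrate was preincubated with DMSO-dissolved compounds for 10 min at room temperature. NADPH regeneration solution started a 1 h reaction. Detection reagent stopped it, and luminescence was read after 20 min.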

[8] = qHTS profiling for inhibitors of Plasmodium falciparum proliferation (AID 504749); note: potency is the fitted concentration of half-maximal effect; nearly all actives have a fitted effect of over 60% in size; conditions: P. falciparum in erythrocytes, SYBR Green DNA, 72 h
Outline: (§1)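 Parasite proliferation within erythrocytes, 72 h exposure. Endpoint: SYBR Green I fluorescence after overnight lysis at room temperature. Controls: 0.29 uM artemisinin, DMSO.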

[9] = system: 3D7; test: as above; conditions: P. falciparum in erythrocytes, SYBR Green DNA, 72 h; series mostly up to 28.7 µM
Outline: as §1

[10] = system: 7G8; test: as above; conditions: P. falciparum in erythrocytes, SYBR Green DNA, 72 h; series mostly up to 12.8 µM
Outline: as §1

[11] = system: AA1029; test: as above; conditions: P. falciparum in erythrocytes, SYBR Green DNA, 72 h; series mostly up to 28.7 µM
Outline: as §1

[12] = system: AS120; test: as above; conditions: P. falciparum in erythrocytes, SYBR Green DNA, 72 h; series mostly up to 28.7 µM
Outline: as §1

[13] = system: ATS189; test: as above; conditions: P. falciparum in erythrocytes, SYBR Green DNA, 72 h; series mostly up to 28.7 µM
Outline: as §1

[14] = system: ATS95; test: as above; conditions: P. falciparum in erythrocytes, SYBR Green DNA, 72 h; series mostly up to 28.7 µM
Outline: as §1

[15] = system: C2A; test: as above; conditions: P. falciparum in erythrocytes, SYBR Green DNA, 72 h; series mostly up to 28.7 µM
Outline: as §1

[16] = system: CP191; test: as above; conditions: P. falciparum in erythrocytes, SYBR Green DNA, 72 h; series mostly up to 28.7 µM
Outline: as §1

[17] = system: CP192; test: as above; conditions: P. falciparum in erythrocytes, SYBR Green DNA, 72 h; series mostly up to 28.7 µM
Outline: as §1

[18] = system: CP194; test: as above; conditions: P. falciparum in erythrocytes, SYBR Green DNA, 72 h; series mostly up to 28.7 µM
Outline: as §1

[19] = system: CP201; test: as above; conditions: P. falciparum in erythrocytes, SYBR Green DNA, 72 h; series mostly up to 28.7 µM
Outline: as §1

[20] = system: CP203; test: as above; conditions: P. falciparum in erythrocytes, SYBR Green DNA, 72 h; series mostly up to 28.7 µM
Outline: as §1

[21] = system: CP211; test: as above; conditions: P. falciparum in erythrocytes, SYBR Green DNA, 72 h; series mostly up to 28.7 µM
Outline: as §1

[22] = system: CP215; test: as above; conditions: P. falciparum in erythrocytes, SYBR Green DNA, 72 h; series mostly up to 28.7 µM
Outline: as §1

[23] = system: CP217; test: as above; conditions: P. falciparum in erythrocytes, SYBR Green DNA, 72 h; series mostly up to 28.7 µM
Outline: as §1

[24] = system: CP237; test: as above; conditions: P. falciparum in erythrocytes, SYBR Green DNA, 72 h; series mostly up to 28.7 µM
Outline: as §1

[25] = system: CP238; test: as above; conditions: P. falciparum in erythrocytes, SYBR Green DNA, 72 h; series mostly up to 28.7 µM
Outline: as §1

[26] = system: CP247; test: as above; conditions: P. falciparum in erythrocytes, SYBR Green DNA, 72 h; series mostly up to 28.7 µM
Outline: as §1

[27] = system: CP250; test: as above; conditions: P. falciparum in erythrocytes, SYBR Green DNA, 72 h; series mostly up to 12.8 µM
Outline: as §1

[28] = system: CP252; test: as above; conditions: P. falciparum in erythrocytes, SYBR Green DNA, 72 h; series mostly up to 12.8 µM
Outline: as §1

[29] = system: CP256; test: as above; conditions: P. falciparum in erythrocytes, SYBR Green DNA, 72 h; series mostly up to 28.7 µM
Outline: as §1

[30] = system: CP260; test: as above; conditions: P. falciparum in erythrocytes, SYBR Green DNA, 72 h; series mostly up to 28.7 µM
Outline: as §1

Measured: Potency

Cytochrome P450 2D6 (Homo sapiens), sequence (P10635 whole entry, looked up): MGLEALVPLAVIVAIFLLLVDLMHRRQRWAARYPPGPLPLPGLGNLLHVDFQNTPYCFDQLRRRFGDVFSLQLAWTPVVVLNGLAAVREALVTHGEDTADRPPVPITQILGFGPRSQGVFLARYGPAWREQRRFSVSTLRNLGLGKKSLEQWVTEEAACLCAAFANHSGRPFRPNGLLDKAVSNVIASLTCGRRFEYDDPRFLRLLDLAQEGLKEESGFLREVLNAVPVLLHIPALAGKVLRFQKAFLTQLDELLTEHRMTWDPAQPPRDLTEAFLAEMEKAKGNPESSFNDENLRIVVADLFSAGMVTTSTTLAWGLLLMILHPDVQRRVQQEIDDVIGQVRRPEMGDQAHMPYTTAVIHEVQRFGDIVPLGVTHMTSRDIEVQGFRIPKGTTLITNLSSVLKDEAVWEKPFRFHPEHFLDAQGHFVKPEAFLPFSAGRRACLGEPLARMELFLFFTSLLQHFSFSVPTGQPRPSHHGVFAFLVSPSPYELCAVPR
Cytochrome P450 3A4 (Homo sapiens), sequence (P08684 whole entry, looked up): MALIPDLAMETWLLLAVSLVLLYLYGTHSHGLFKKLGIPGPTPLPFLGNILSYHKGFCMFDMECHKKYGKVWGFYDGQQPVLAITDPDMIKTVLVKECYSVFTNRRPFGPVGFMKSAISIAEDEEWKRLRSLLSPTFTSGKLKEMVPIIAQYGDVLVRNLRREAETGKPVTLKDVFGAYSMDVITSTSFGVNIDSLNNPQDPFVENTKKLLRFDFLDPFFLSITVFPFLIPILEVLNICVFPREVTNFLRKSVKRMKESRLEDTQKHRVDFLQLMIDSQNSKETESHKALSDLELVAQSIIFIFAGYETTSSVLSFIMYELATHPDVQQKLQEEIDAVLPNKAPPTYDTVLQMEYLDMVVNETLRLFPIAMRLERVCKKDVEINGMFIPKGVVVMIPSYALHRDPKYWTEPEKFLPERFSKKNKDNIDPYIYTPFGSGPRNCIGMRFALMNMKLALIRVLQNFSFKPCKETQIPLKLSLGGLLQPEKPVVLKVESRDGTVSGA
ATP-dependent 6-phosphofructokinase (Trypanosoma brucei brucei), sequence (O15648 whole entry, looked up): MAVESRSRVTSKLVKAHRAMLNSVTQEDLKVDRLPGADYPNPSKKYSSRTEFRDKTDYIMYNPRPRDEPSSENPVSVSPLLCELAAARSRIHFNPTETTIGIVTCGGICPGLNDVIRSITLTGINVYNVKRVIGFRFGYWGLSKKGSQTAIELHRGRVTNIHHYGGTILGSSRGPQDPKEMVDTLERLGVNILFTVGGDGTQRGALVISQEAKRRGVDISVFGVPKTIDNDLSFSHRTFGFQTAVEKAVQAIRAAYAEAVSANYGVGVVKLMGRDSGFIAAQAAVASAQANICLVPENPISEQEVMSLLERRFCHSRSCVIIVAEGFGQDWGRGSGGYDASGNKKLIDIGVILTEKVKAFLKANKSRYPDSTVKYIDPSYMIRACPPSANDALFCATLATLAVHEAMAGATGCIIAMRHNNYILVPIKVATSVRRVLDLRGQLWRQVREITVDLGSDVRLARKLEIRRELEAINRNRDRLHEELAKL
Luciferin 4-monooxygenase (Photinus pyralis), sequence (P08659 whole entry, looked up): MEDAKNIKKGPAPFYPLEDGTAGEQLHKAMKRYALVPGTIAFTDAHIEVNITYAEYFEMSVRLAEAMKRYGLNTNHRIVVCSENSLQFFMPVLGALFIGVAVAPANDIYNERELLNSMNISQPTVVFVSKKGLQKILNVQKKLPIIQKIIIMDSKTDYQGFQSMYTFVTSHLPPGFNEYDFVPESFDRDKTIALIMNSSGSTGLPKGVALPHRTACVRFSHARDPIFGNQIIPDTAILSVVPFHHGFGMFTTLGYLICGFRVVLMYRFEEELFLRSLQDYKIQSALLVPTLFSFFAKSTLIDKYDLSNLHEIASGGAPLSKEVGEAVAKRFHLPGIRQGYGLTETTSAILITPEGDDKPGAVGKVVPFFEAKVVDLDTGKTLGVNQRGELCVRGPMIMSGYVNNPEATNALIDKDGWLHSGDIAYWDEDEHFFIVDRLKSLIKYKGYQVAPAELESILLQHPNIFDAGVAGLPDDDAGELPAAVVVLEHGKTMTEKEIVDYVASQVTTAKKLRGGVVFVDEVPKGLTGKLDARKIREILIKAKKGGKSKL
Ubiquitin carboxyl-terminal hydrolase 1 (Homo sapiens), sequence (O94782 whole entry, looked up): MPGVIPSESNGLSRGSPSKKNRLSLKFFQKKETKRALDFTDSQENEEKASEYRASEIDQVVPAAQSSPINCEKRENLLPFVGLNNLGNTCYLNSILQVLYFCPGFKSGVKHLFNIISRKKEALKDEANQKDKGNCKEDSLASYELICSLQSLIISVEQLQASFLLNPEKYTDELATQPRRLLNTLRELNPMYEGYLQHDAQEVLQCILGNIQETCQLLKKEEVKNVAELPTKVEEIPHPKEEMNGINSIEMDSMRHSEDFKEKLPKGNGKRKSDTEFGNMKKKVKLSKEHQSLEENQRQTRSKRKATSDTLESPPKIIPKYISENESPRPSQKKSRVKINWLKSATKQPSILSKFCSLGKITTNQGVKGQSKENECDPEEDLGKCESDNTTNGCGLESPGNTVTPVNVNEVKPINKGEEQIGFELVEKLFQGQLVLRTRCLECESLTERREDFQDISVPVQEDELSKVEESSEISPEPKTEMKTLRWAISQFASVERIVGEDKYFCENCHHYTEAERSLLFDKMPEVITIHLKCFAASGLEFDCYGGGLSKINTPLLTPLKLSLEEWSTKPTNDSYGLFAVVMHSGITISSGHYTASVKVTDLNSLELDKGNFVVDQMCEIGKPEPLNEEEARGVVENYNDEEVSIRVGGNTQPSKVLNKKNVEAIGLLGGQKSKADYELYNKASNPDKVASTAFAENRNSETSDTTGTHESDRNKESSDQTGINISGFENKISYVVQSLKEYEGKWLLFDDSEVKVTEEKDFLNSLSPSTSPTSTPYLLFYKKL

O=[As]O[As]=O (stereo unspecified)
active: [8]; parasite line A 8.91 µM | [8]; parasite line B 8.91 µM | [9] 11.2 µM | [10] 3.98 µM | [11] 11.2 µM | [12] 11.2 µM | [13] 8.91 µM | [14] 10 µM | [15] 12.6 µM | [16] 11.2 µM | [17] 9.53 µM | [18] 13.5 µM | [19] 13.5 µM | [20] 10.7 µM | [21] 12 µM | [22] 13.5 µM | [23] 7.94 µM | [24] 11.2 µM | [25] 8.91 µM | [26] 7.94 µM | [27] 7.94 µM | [28] 12.6 µM | [29] 8.91 µM | [30] 6.31 µM
inactive: [1] | [2] | [3] | [4] | [5] | [6] | [7]
